Sampled rows, rich in hits. Any-hit rate of the full collection: about 3.4%.
FBW7 act – activators of human E3 ligase FBW7. AlphaScreen FBW7–phospho-cyclin E peptide binding, activator screen. normalized activity (activation), % at 26.1 µM. 650,000 compounds, 0.13% hits. AID 1259310; in the data active means normalized activity above about 1.9%;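 further: purified mutant Fbw7 with reduced substrate affinity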
MITF inh – inhibitors of human MITF; O75030; AlphaScreen MITF homodimerization, bead proximity signal; inhibition, % at 2.6 µM; 650,000 compounds, 0.91% hits; AID 1259374; in the data active means inhibition above about 50%;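 further: 0% = vehicle wells with protein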
GPR151 ag – activates the human receptor GPR151; 650,000 compounds, 1% hits; PathHunter beta-arrestin GPR151 cells, luminescence; activation, % at 11.2 µM; Q8TDV0; in the data active means activation above about 4.9%;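 further: 0% = median of compound wells and 100% = cells with positive control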
TEAD-YAP inh – TEAD-YAP interaction inhibition. AID 1259422. HEK-TIYL cells, TEAD-Gal4/YAP UAS-luciferase luminescence. 640,000 compounds, 1.4% hits. inhibition, % at 9.12 µM; in the data active means inhibition above about 32%;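 further: 0% = median of test compound wells and 100% = reference inhibitor wells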
GPR151 confirm – confirmation of human GPR151 activators; shares compounds with GPR151 ag; GPR151 PathHunter beta-arrestin cells, luminescence, 90 min; % of EA-reagent control over plate median; activation, % at 11.2 µM; 6,700 tested, under 10 active;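 active means mean percent activation across replicates above the confirmation screen cutoff of 4.91%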
GPR119 counter – counter-screen for GPR151 activators: effect on human GPR119 | shares compounds with GPR151 ag | GPR119 PathHunter beta-arrestin cells, luminescence, 90 min; 0 = compound-well median, 100 = enzyme-acceptor control | activation, % at 11.2 µM | 6,700 compounds, 0.3% hits;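 active means mean percent activation in the counterscreen above 29.09%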;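 further: counterscreen on off-target GPR119 to flag nonselective hits from the GPR151 activator screen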
Target sequence (Q8TDV5 whole entry, looked up): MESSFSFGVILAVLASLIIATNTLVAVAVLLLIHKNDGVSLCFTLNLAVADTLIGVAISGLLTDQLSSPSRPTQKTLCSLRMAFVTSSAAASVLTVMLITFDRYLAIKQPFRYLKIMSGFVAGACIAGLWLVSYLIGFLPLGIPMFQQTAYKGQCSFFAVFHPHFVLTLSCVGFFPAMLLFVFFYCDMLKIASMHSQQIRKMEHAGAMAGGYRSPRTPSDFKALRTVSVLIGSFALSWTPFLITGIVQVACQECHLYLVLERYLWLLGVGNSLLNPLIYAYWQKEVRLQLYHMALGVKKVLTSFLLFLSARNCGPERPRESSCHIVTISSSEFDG
Numbers without * were called inactive; ! = a repeat was not active.

`Cn1c(=O)c2c(nc3oc(-c4ccc(F)cc4)cn32)n(C)c1=O` gave FBW7 act 1, MITF inh 11, GPR151 ag -1 and TEAD-YAP inh 7.
`CC(C)=CC[C@@H](O)C1=CC(=O)c2c(O)ccc(O)c2C1=O` gave FBW7 act 0, MITF inh 75*!, GPR151 ag 10.0*!, TEAD-YAP inh 8, GPR151 confirm 0 and GPR119 counter 2.
`O=C(COCC(=O)N1CCN(Cc2ccc3c(c2)OCO3)CC1)N1CCN(Cc2ccc3c(c2)OCO3)CC1` gave FBW7 act 0, MITF inh -3, GPR151 ag 0 and TEAD-YAP inh 27.
`Cc1ccccc1CSc1ncccc1C(=O)N1CCN(c2cccc(Cl)c2)CC1` gave FBW7 act 0, MITF inh -2, GPR151 ag 0 and TEAD-YAP inh 5.
For Cc1cc(=O)[nH]c2nnc(SCC(=O)Nc3ccc([N+](=O)[O-])cc3)n12 the results were FBW7 act 0, MITF inh 6, GPR151 ag -2 and TEAD-YAP inh 11.
Screening O=C1C(=O)N(CCCN2CCOCC2)C(c2cccnc2)/C1=C(/O)c1ccc(Br)cc1 (centres undefined) returned FBW7 act 0, MITF inh 3, GPR151 ag 9.1*, TEAD-YAP inh 12, GPR151 confirm -1 and GPR119 counter -13.
`COc1ccc(OC)c(C2=NS(=O)(=O)N(C)C(C(=O)Nc3cccc(O)c3)=C2)c1` gave FBW7 act 0, MITF inh 6, GPR151 ag 2 and TEAD-YAP inh 15.
Screening c1ccc(Nc2ncnc3nc(N4CCc5ccccc5C4)[nH]c23)cc1 returned FBW7 act 0, MITF inh 7, GPR151 ag 6.0*, TEAD-YAP inh -4, GPR151 confirm 0 and GPR119 counter 1.
Screening COc1ccc(S(=O)(=O)N(C)C)c(Cl)c1Cl returned FBW7 act 0, MITF inh 1, GPR151 ag 16*, TEAD-YAP inh -43, GPR151 confirm 1 and GPR119 counter 9.
`Cc1nccn1CCC(=O)N1CCCC(C(=O)c2cccc3ccccc23)C1` (centres undefined) gave FBW7 act 0, MITF inh -1, GPR151 ag 1 and TEAD-YAP inh -1.
`COc1cccc(CC(=O)Nc2nc3ccccc3[nH]2)c1` gave FBW7 act 0, MITF inh 4, GPR151 ag 5.6*, TEAD-YAP inh -5, GPR151 confirm 0 and GPR119 counter -6.
`O=C(Cn1[nH]c(=O)c2ccccc2c1=O)NCc1cccnc1` gave FBW7 act 0, MITF inh 2, GPR151 ag 0 and TEAD-YAP inh 10.
Screening CCOc1ccccc1-n1c(=S)sc2c(=O)n(-c3ccc(C)cc3)c(SCC(=O)NCc3ccco3)nc21 returned FBW7 act 0, MITF inh -12, GPR151 ag 0 and TEAD-YAP inh 2.
`Cc1cccc(N2CCN(C(=O)c3cccnc3SCc3ccccc3Cl)CC2C)c1` (centres undefined) gave FBW7 act 0, MITF inh -3, GPR151 ag 6.8*, TEAD-YAP inh 10, GPR151 confirm 0 and GPR119 counter -8.
`Cc1cccc(NCC(=O)N/N=C/c2ccccc2O)c1` gave FBW7 act 0, MITF inh 10, GPR151 ag 7.2*, TEAD-YAP inh 1, GPR151 confirm 2 and GPR119 counter 4.
CCCC(=O)Nc1ccc(NC(=O)c2ccc(I)cc2)cc1 was read as FBW7 act 0, MITF inh -3, GPR151 ag 10.0*, TEAD-YAP inh 1, GPR151 confirm 1 and GPR119 counter -4.
For O=C(NCCN1CCOCC1)c1ccc2nc(N3CCN(Cc4ccc5c(c4)OCO5)CC3)sc2c1 the results were FBW7 act 0, MITF inh -8, GPR151 ag 6.8*, TEAD-YAP inh 9, GPR151 confirm 0 and GPR119 counter -4.
For O=C(c1cscn1)N1CCOc2ccc(CN3CCc4ccccc4C3)cc2C1 the results were FBW7 act 1, MITF inh 7, GPR151 ag -1 and TEAD-YAP inh -5.
For COc1cc(C)ccc1OCc1cc(C(=O)N2CCCCCC2)no1 the results were FBW7 act 0, MITF inh 3, GPR151 ag 0 and TEAD-YAP inh -10.
